Test results taken from PubChem BioAssay.
Entries with a potency or affinity are not part of this list. Active and inactive are the calls of the source. The limit is not given here; nearly all actives have IC50 up to about 0.91 µM.

The compounds below were run against Calcium-dependent protein kinase 4 (Plasmodium falciparum (isolate 3D7)) (UniProt Q8IBS5) (assay: PfCDPK4 kinase inhibitors, biochemical, TCAMS library (AID 1159588)). Settings: recombinant PfCDPK4, Kinase-Glo ATP depletion luminescence.
Chain of Calcium-dependent protein kinase 4 (Plasmodium falciparum (isolate 3D7)) (Q8IBS5 whole entry, looked up): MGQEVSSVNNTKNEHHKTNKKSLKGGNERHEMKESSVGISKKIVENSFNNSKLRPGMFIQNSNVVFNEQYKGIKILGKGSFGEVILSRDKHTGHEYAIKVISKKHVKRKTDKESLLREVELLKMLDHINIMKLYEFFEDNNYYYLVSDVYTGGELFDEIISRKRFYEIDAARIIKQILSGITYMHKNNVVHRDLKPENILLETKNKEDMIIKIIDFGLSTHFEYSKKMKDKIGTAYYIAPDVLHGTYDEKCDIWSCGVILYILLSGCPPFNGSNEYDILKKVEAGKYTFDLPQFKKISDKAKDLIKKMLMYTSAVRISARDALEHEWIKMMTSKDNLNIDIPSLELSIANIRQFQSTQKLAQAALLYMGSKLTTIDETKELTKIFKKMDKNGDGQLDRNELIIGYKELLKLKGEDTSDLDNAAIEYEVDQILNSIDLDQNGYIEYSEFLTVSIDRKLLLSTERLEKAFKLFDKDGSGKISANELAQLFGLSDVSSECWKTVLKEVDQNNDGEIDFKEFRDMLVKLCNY

outcome, inactive:
COc1ccc2nccc(NN=CC=Cc3ccccc3)c2c1, CN(Cc1ccncc1)C(Cc1ccccc1)C1CCN(Cc2ccc(O)c(Cl)c2)CC1 (stereo not given), C[C@@H]1CN(c2cnn(C/C=C/c3ccc(NC(=O)c4ccc5nonc5c4)cc3)c(=O)c2Cl)C[C@H](C)N1, Cc1oc(-c2ccccc2)nc1CCOc1ccc(C[C@H](Nc2ccccc2C(=O)c2ccccc2)C(=O)NCc2ccccn2)cc1, N#CC(NC(=O)C=Cc1ccccc1)c1ccccc1 (stereo not given), COc1ccc(F)cc1-c1ccccc1CNC(=O)CN(C)S(=O)(=O)c1cc(C)cc(Cl)c1C, c1ccc(CCNc2ccnc(Nc3ccc4n[nH]nc4c3)n2)cc1, Oc1ccc(Cl)cc1Nc1nc(C(F)(F)F)nc2ccccc12, CCOc1ccc(-c2nonc2NC(=O)c2ccc(OC)cc2)cc1OCC, Cn1cc(Br)c(-c2cccc(Nc3ccnc4cc(-c5nccs5)ccc34)c2)n1, O=C(/C=C/c1ccc(Cl)cc1)NCCCCCN1CCN(C(=O)Nc2ccc(Cl)c(C(F)(F)F)c2)CC1, COc1c(C2CCN(CCCCNC(=O)c3ccc(-c4ccc(Cl)cc4)cc3)CC2)ccc2c1C(C)(C)CCC2(C)C, Cc1noc(C)c1-c1cccc(CNCc2cccc(-c3cccc(-c4nc5ccc(F)cc5[nH]4)c3)c2)c1, C=CCOC(=O)N1CCC(CNCc2ccc(-c3cccc(-c4nc5ccc(F)cc5[nH]4)c3)cc2)C1 (stereo not given), Cc1ccc(CNC(=O)[C@H](CC(C)C)Nc2cc(C)nc(NCC3CCCCC3)n2)cc1
